According to PubChem BioAssay:
“And” between values parts separate entries of the source, which are not always exact repeats. Identical values can stand only once. The source made the active and inactive calls.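 The calls were made as follows, unless noted: active = thallium flux through the channel raised or lowered by more than 3 SD from vehicle-only wells, actives on both sides; inactive = the rest.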

Columns and labels:
[1] = tested on: Hepatitis C virus NS3 helicase; test: blockers of NS3h binding to DNA – biochemical, fluorescence polarization, NIH Clinical Collection, primary screen (AID 743270; call rule not given here); settings: NS3 helicase binding to Cy5-dT15 DNA, stronger effect = higher value, concentration not given here
[2] = biological target: Single-stranded DNA-binding protein (Escherichia coli (strain K12)) (UniProt P0AGE0); test: SSB-ssDNA binding inhibitors – biochemical, fluorescence polarization, NIH Clinical Collection, counter-screen for HCV NS3 helicase inhibitor project (AID 743271; in the data active = inhibition above about 28%); settings: E. coli SSB-DNA binding, stronger effect = higher value, concentration not given here
[3] = compounds distorting NS3 helicase fluorescence signal – biochemical, NIH Clinical Collection, artefact control for HCV NS3 helicase inhibitor project (AID 743272; call rule not given here;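 also: HCV NS3 helicase with a Cy5 labelled single stranded DNA probe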); settings: fluorescence interference counterscreen, HCV NS3 helicase assay; stronger effect = lower value
[4] = Wnt pathway potentiators raising nuclear beta-catenin – imaging, WNT3A-conditioned medium, mouse C2C12, NPC library, primary screen (AID 1117326; in the data active = nuclear beta-catenin stimulation mostly above about 4.2%, no sharp cut-off; inactive = mostly below about 10%); settings: stronger effect = higher value
[5] = stimulators of insulin release from INS-1E, primary screen, cell-based, 5 mM glucose, NPC library (AID 1117329;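 active = compound raises insulin release from rat beta cells at 5 mM glucose, no numeric limit stated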); settings: rat INS-1E insulin secretion, at 10 µM, stronger effect = higher value
[6] = growth inhibition of GSK3B-pretreated HCT116 cells – cell-based, CellTiter-Glo, 0.2 to 20 µM (AID 1117336;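 active = compounds lowering colon cancer cell viability after pretreatment blocking the GSK3B kinase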); settings: HCT116 viability after GSK3B inhibitor, at 20 µM, stronger effect = higher value
[7] = inhibition of endothelial tube formation, primary screen, imaging, VEGF stimulated, CD31 staining, tube area, NPC library (AID 1117340;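 active = compound that reduces growth-factor-driven endothelial tube area in a mixed cell culture, no cutoff stated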); settings: VEGF-stimulated ADSC/ECFC co-culture, at 10 µM, stronger effect = higher value
[8] = GLP1 release stimulators, primary, NCI-H716, NPC library (AID 1117341;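 active = compound raises GLP1 secretion from the human gut endocrine cells, with no numeric limit stated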); settings: NCI-H716 cells, at 10 µM, stronger effect = higher value
[9] = HCT116 colon cancer cell growth inhibition, primary screen, CellTiter-Glo luminescence, NPC library (AID 1117342;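 active = compounds that lower survival of HCT116 colon cancer cells in the luminescence readout, no numeric limit stated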); settings: at 20 µM (top of the series)
[10] = reduced SW480 viability measured with CellTiter-Glo, NPC library, primary (AID 1117343;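 active = compounds that lower viability of the colon cancer cells in the luminescence readout, with no numeric limit stated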); settings: CellTiter-Glo luminescence; at 20 µM (top of the series)
[11] = NPC library primary testing for decreased DLD-1 cell viability via CellTiter-Glo (AID 1117346;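 active = compounds that lower survival of DLD-1 colon cancer cells in the luminescence readout, no cutoff given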); settings: DLD-1 viability, CellTiter-Glo luminescence; at 20 µM (top of the series)
[12] = biological target: 6-phosphogluconate dehydrogenase, decarboxylating (Homo sapiens) (UniProt P52209); test: inhibition of human phosphogluconate dehydrogenase – biochemical, recombinant enzyme, NADPH absorbance, primary screen (AID 1159550;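 active = at least 20% inhibition of 6-phosphogluconate dehydrogenase activity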); settings: recombinant 6PGD, NADPH absorbance 341 nm; at 10 µM; stronger effect = higher value
Sequence of 6-phosphogluconate dehydrogenase, decarboxylating (Homo sapiens) (P52209 whole entry, looked up): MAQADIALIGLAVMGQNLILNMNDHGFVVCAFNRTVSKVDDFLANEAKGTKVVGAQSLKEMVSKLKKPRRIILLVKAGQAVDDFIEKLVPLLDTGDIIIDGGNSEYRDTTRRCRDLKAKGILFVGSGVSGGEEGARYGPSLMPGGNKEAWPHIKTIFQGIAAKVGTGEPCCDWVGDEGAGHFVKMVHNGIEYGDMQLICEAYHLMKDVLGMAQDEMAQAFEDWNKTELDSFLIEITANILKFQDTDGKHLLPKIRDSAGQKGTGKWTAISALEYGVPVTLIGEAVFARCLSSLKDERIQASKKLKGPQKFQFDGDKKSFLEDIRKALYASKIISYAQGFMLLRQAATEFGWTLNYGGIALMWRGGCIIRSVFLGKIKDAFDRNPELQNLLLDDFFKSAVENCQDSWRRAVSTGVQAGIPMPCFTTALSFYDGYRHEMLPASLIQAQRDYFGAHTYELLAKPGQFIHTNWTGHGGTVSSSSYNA

[13] = viability loss with induced miR-34 in A549 – imaging, A549 dox-inducible miR-34, nuclei and caspase counts, primary screen (AID 1347080;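 active = compounds whose cell count with miR-34 switched on is under 0.7 times the count with it off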); settings: A549 miR-34 inducible, Hoechst nuclei count, 48 h
[14] = biological target: NAD(+) hydrolase SARM1 (Homo sapiens) (UniProt Q6SZW1); test: blocking NAD cleavage by SARM1 SAM-TIR – cell lysate, NAD-Glo luminescence (AID 1508614;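 active = compound whose remaining NAD level is above about 45 nM, limit read from the data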;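 also: higher remaining NAD means stronger inhibition of SARM1 NADase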); settings: SAM-TIR HEK293T lysate NADase, at 1 µM, stronger effect = higher value
Sequence of NAD(+) hydrolase SARM1 (Homo sapiens) (Q6SZW1 whole entry, looked up, the tested form may be a part): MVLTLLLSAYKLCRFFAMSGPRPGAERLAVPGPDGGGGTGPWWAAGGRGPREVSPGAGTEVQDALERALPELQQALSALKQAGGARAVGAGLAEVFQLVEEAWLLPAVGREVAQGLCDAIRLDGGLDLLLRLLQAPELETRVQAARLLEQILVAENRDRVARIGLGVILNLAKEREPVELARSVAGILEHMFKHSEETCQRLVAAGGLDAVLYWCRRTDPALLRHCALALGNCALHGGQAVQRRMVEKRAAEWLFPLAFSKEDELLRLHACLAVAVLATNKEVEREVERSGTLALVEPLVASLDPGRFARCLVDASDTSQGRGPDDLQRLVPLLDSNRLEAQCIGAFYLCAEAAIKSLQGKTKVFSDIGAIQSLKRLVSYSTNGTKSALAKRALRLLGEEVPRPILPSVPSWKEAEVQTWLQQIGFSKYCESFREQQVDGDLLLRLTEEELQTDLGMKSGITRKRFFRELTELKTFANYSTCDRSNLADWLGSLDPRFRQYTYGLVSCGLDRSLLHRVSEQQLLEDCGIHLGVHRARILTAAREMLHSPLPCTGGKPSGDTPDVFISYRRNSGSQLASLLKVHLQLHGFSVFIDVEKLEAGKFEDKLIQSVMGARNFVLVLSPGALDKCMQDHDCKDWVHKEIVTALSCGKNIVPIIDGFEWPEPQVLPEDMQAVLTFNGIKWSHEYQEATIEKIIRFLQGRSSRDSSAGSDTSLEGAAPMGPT

[15] = biological target: Mitogen-activated protein kinase 7 (Homo sapiens) (UniProt Q13164); test: Gal4-ERK5 driven luciferase induction – cell-based, HTS, primary screen (AID 1508626;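 active = luciferase signal above three times the same-plate solvent-only control wells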;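 also: luciferase driven by Gal4-ERK5 fusion binding five Gal4 sites before minimal TATA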); settings: HeLa Gal4-ERK5 transactivation, 18 h, at 5 µM, stronger effect = higher value
Sequence of Mitogen-activated protein kinase 7 (Homo sapiens) (Q13164 whole entry, looked up, the tested form may be a part): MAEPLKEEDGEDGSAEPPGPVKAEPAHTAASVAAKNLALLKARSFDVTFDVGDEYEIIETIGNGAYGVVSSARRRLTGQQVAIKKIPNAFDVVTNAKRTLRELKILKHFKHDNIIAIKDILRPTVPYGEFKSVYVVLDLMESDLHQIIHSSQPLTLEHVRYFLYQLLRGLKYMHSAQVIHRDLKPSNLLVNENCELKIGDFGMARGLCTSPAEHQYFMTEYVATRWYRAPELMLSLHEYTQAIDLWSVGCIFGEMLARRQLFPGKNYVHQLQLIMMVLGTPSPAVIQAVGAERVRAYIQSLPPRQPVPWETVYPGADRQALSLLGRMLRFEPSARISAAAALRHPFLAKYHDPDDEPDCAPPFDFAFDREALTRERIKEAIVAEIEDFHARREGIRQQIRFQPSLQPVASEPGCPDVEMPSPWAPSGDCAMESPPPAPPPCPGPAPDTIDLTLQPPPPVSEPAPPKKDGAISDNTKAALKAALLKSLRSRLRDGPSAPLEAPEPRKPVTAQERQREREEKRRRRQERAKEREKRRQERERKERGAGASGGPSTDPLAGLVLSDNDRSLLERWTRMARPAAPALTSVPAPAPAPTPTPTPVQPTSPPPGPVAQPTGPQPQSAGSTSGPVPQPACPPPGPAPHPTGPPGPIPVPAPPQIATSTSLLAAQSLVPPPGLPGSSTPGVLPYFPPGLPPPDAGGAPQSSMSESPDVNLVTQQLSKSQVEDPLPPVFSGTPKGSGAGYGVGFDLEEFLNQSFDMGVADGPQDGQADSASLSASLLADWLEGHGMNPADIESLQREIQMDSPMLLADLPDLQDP

[16] = tested on: F380Y; test: BK channel mutant inhibitors and activators – cell-based, U2OS BacMam, thallium flux, beta subunits, selectivity assay, profiling panel (AID 1259406); settings: U2OS BacMam BK variants, at 30 µM;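 also: initial slope of Thallos dye fluorescence rise after thallium is added; log ratio against the mean of 0.3% DMSO vehicle wells on the same plate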
[17] = tested on: F380Y/beta2Delta; test: as above; settings: U2OS BacMam BK variants, at 30 µM
[18] = biological target: Calcium-activated potassium channel subunit alpha-1 (Homo sapiens) + Leucine-rich repeat-containing protein 26 (Homo sapiens) (UniProt Q12791+Q2I0M4); test: as above; settings: U2OS BacMam BK variants, F380Y/Slo1WT/gamma1, at 30 µM
Sequence of Calcium-activated potassium channel subunit alpha-1 (Homo sapiens) + Leucine-rich repeat-containing protein 26 (Homo sapiens) (Q2I0M4 whole entry, looked up, one chain of several): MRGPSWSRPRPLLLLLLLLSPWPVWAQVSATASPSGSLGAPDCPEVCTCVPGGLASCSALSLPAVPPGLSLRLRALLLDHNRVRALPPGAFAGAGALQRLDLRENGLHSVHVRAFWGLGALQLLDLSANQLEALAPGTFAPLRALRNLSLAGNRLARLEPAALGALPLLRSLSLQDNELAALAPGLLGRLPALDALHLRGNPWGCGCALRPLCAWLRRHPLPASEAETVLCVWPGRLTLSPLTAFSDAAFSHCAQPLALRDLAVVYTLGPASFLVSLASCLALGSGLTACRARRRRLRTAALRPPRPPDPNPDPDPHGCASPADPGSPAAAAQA

[19] = EMT-state selective cytotoxicity in co-culture – imaging, PC-3E GFP, TEM4-18 mCherry, primary screen (AID 1345086;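 active = compounds killing one labelled cell type while sparing the other, by normalised counts and ratio limits, not self-fluorescent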;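 as to all read-outs here: cells exposed to compound for 72 h before imaging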;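 as to red/green cell ratio (normalised): normalised mesenchymal count divided by normalised epithelial count so high means epithelial killing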); settings: PC-3E GFP / TEM4-18 mCherry co-culture, imaging cell counts, at 1 µM; for red/green cell ratio (normalised): actives lie on both sides, counts scaled to control wells, 1 = unselective
[20] = MELAS cybrid and Rieske KO viability enhancers – cell-based, MELAS cybrids, Rieske KO mouse fibroblasts, CellTiter-Glo, primary screen (AID 1508586;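 active = mean z-score across replicates of 1.96 or higher in either the MELAS or the Rieske mutant cell line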;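 also: z relative to plate mean and SD of compound and empty wells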); settings: low glucose
[21] = stronger effect = lower value, cell number ratio, induced over uninduced
[22] = measured here: relative caspase fold change +Dox/-Dox
[23] = measured here: total cells with miR-34 induction, stronger effect = lower value
[24] = measured here: total cells without miR-34 induction
[25] = measured here: epithelial PC-3E GFP cell survival
[26] = measured here: mesenchymal TEM4-18 mCherry cell survival
[27] = MELAS cybrid survival, CellTiter-Glo 48 h, stronger effect = higher value
[28] = Rieske KO mouse fibroblast survival, CellTiter-Glo 72 h

CC(=O)OCC(=O)[C@@]1(O)CC[C@H]2[C@@H]3CCC4=CC(=O)C=C[C@]4(C)[C@H]3[C@@H](O)C[C@@]21C
inhibition [1]: -5% (inactive) | inhibition [2]: -0.48% (inactive) | fluorescence ratio [3]: 0.91 (inactive) | nuclear beta-catenin stimulation ([4]; at 10 µM): 1.2% (inactive) | nuclear beta-catenin stimulation ([4]; stimulation, at 2 µM): 0% | insulin secretion stimulation [5]: 1% (inactive) | viability decrease [6]: 6.6% (inactive) | tube area decrease [7]: 5.5% (inactive) | GLP1 secretion stimulation [8]: 1.2% (inactive) | inhibition of viability [9]: -4.6% (inactive) | viability decrease (inhibition) [10]: -9.3% (inactive) | viability decrease (inhibition) [11]: -10.8% (inactive) | inhibition [12]: 20% (inactive) | fold change [13, 21]: 0.981 (inactive) | fold change [13, 22]: 0.792 | cell count [13, 23]: 8020 | cell count [13, 24]: 8180 | remaining NAD [14]: 10 nM (inactive) | luciferase signal [15]: 60 AU (inactive) | log fold change Tl+ flux [16]: 0.0438 (inactive) | log fold change Tl+ flux [17]: -0.0297 (inactive) | log fold change Tl+ flux [18]: 0.072 (inactive)

O=c1n(CCCN2CCN(c3cccc(Cl)c3)CC2)nc2ccccn12
inhibition [1]: -6.73% (inactive) | inhibition [2]: -2.41% (inactive) | fluorescence ratio [3]: 0.97 (inactive) | nuclear beta-catenin stimulation ([4]; at 10 µM): 4.5% (inactive) | nuclear beta-catenin stimulation ([4]; stimulation, at 2 µM): 0.2% | insulin secretion stimulation [5]: -0.1% (inactive) | viability decrease [6]: -48.7% (inactive) | tube area decrease [7]: 4.5% (inactive) | GLP1 secretion stimulation [8]: 0.4% (inactive) | inhibition of viability [9]: 16.6% (inactive) | viability decrease (inhibition) [10]: 9.9% (inactive) | viability decrease (inhibition) [11]: 2.2% (inactive) | inhibition [12]: -5.67% (inactive) | red/green cell ratio (normalised) [19]: 1.12 (inactive) | normalised cell number [19, 25]: 1.02 | normalised cell number [19, 26]: 1.14 | z-score [20, 27]: 0.0745 (inactive) | z-score [20, 28]: -0.0668 | remaining NAD [14]: 10 nM (inactive) | luciferase signal [15]: 72 AU (inactive) | log fold change Tl+ flux [16]: 0.0157 (inactive) | log fold change Tl+ flux [17]: 0.035 (inactive) | log fold change Tl+ flux [18]: 0.0319 (inactive)

CC(=O)O[C@]1(C(C)=O)CC[C@H]2[C@@H]3C=C(C)C4=CC(=O)CC[C@]4(C)[C@H]3CC[C@@]21C
inhibition [1]: 3.56% (inactive) | inhibition [2]: 3.75% (inactive) | fluorescence ratio [3]: 0.98 (inactive) | nuclear beta-catenin stimulation ([4]; at 10 µM): 2.7% (inactive) | nuclear beta-catenin stimulation ([4]; stimulation, at 2 µM): 1.9% | insulin secretion stimulation [5]: 0.1% (inactive) | viability decrease [6]: -86.9% (inactive) | tube area decrease [7]: -10.2% (inactive) | GLP1 secretion stimulation [8]: 0% (inactive) | inhibition of viability [9]: 46.5% (inactive) | viability decrease (inhibition) [10]: 59.6% (active) | viability decrease (inhibition) [11]: 22.4% (inactive) | inhibition [12]: -2.23% (inactive) | fold change [13, 21]: 0.793 (inactive) and 0.839 (inactive) | fold change [13, 22]: 1.65 and 1.15 | cell count [13, 23]: 7300 and 6980 | cell count [13, 24]: 9200 and 8320 | z-score [20, 27]: -0.444 (inactive) and 0.0969 (inactive) | z-score [20, 28]: -0.239 and -0.33 | remaining NAD [14]: 10 nM (inactive) | luciferase signal [15]: 52 AU (inactive) | log fold change Tl+ flux [16]: 0.00819 (inactive) | log fold change Tl+ flux [17]: 0.0101 (inactive) | log fold change Tl+ flux [18]: -0.00133 (inactive)

CCN(CC)CC(=O)Nc1c(C)cccc1C
inhibition [1]: -1.98% (inactive) | inhibition [2]: -0.87% (inactive) | fluorescence ratio [3]: 0.96 (inactive) | nuclear beta-catenin stimulation ([4]; at 10 µM): -0.4% (inactive) | nuclear beta-catenin stimulation ([4]; stimulation, at 2 µM): 0.8% | insulin secretion stimulation [5]: -1.4% (inactive) | viability decrease [6]: -9.9% (inactive) | tube area decrease [7]: 9.2% (inactive) | GLP1 secretion stimulation [8]: 0.9% (inactive) | inhibition of viability [9]: -5.2% (inactive) | viability decrease (inhibition) [10]: -0.2% (inactive) | viability decrease (inhibition) [11]: 0.45% (inactive) | inhibition [12]: -1.54% (inactive) | red/green cell ratio (normalised) [19]: 1.11 (inactive) | normalised cell number [19, 25]: 1.01 | normalised cell number [19, 26]: 1.12 | z-score [20, 27]: -0.329 (inactive) and 0.222 (inactive) and 0.215 (inactive) | z-score [20, 28]: -0.148 and 0.143 and 0.303 | remaining NAD [14]: 10 nM (inactive) | luciferase signal [15]: 48 AU (inactive) | log fold change Tl+ flux [16]: 0.00448 (inactive) | log fold change Tl+ flux [17]: -0.0588 (inactive) | log fold change Tl+ flux [18]: 0.0193 (inactive)

O=C1N=C(O)CN1/N=C/c1ccc(-c2ccc([N+](=O)[O-])cc2)o1
nuclear beta-catenin stimulation ([4]; at 10 µM): 4.1% (inactive) | nuclear beta-catenin stimulation ([4]; stimulation, at 2 µM): 4.2% | insulin secretion stimulation [5]: 2.6% (inactive) | viability decrease [6]: 9.2% (inactive) | tube area decrease [7]: -8.8% (inactive) | GLP1 secretion stimulation [8]: 1.9% (inactive) | inhibition of viability [9]: 20.3% (active) | viability decrease (inhibition) [10]: -30.5% (inactive) | viability decrease (inhibition) [11]: 5% (inactive) | inhibition [12]: 13.4% (inactive) | red/green cell ratio (normalised) [19]: 1.07 (inactive) | normalised cell number [19, 25]: 1.02 | normalised cell number [19, 26]: 1.1 | z-score [20, 27]: 0.073 (inactive) | z-score [20, 28]: 0.247 | remaining NAD [14]: 10 nM (inactive) | luciferase signal [15]: 156 AU (inactive)

COc1cc2nc(N3CCN(C(=O)c4ccco4)CC3)nc(N)c2cc1OC
nuclear beta-catenin stimulation ([4]; at 10 µM): 47.5% (active) | nuclear beta-catenin stimulation ([4]; stimulation, at 2 µM): 7.8% | insulin secretion stimulation [5]: 0.2% (inactive) | viability decrease [6]: 80.9% (active) | tube area decrease [7]: -2.7% (inactive) | GLP1 secretion stimulation [8]: 9.5% (inactive) | inhibition of viability [9]: 46.9% (inactive) | viability decrease (inhibition) [10]: 120% (active) | viability decrease (inhibition) [11]: 78.7% (active) | inhibition [12]: 8.49% (inactive) | red/green cell ratio (normalised) [19]: 1.27 (inactive) | normalised cell number [19, 25]: 0.98 | normalised cell number [19, 26]: 1.25 | z-score [20, 27]: 1.14 and 0.169 (inactive) | z-score [20, 28]: 2.19 and 0.838 | remaining NAD [14]: 10 nM (inactive) | luciferase signal [15]: 128 AU (inactive) | log fold change Tl+ flux [16]: 0.00597 (inactive) | log fold change Tl+ flux [17]: -0.00919 (inactive) | log fold change Tl+ flux [18]: 0.00974 (inactive)

CNC(=O)Oc1ccc2c(c1)[C@]1(C)CCN(C)[C@@H]1N2C
nuclear beta-catenin stimulation ([4]; at 10 µM): -0.4% (inactive) | nuclear beta-catenin stimulation ([4]; stimulation, at 2 µM): 0% | insulin secretion stimulation [5]: 5% (inactive) | viability decrease [6]: 5% (inactive) | tube area decrease [7]: -23.5% (inactive) | GLP1 secretion stimulation [8]: 3.8% (inactive) | inhibition of viability [9]: 23.3% (inactive) | viability decrease (inhibition) [10]: 38.9% (inactive) | viability decrease (inhibition) [11]: 0.2% (inactive) | inhibition [12]: -7.09% (inactive) and -14.3% (inactive) and -6.98% (inactive) | red/green cell ratio (normalised) [19]: 0.96 (inactive) | normalised cell number [19, 25]: 1.03 | normalised cell number [19, 26]: 1 | z-score [20, 27]: -0.485 (inactive) and 0.886 (inactive) | z-score [20, 28]: -0.245 and 0.787 | remaining NAD [14]: 10 nM (inactive) | luciferase signal [15]: 40 AU (inactive)
